NP40-soluble protein abundance data for 16 targets are collected here from the supplement of paper PMC6411743.

± gives the standard deviation of the averaged measurements. Targets with the largest changes are over-represented here; the source holds about 6,500 in all.

Compound in the test: Nc1ncnc2c1ncn2[C@@H]1O[C@H](COP(=O)(O)OP(=O)(O)OP(=O)(O)O)[C@@H](O)[C@H]1O [adenosine triphosphate]
Briefly: NP40-soluble protein abundance relative to vehicle (solubility fold change) (ratio); higher = more soluble protein in presence of ATP. In a few lines: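 Jurkat crude lysate (Dounce-homogenised) was treated with eight concentrations from 0.1 to 10 mM for 10 min at room temperature, then 3 min at 37 °C. It was solubilised with 0.8% NP40 and benzonase (60 min, 4 °C) and ultracentrifuged, and the supernatant was TMT-labelled for LC-MS/MS. Intensities were vsn-normalised, and the value is the fold change against the NP40-processed vehicle per replicate, from three independent experiments.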

UniProt Q9ULV4, sequence (Q9ULV4 whole entry): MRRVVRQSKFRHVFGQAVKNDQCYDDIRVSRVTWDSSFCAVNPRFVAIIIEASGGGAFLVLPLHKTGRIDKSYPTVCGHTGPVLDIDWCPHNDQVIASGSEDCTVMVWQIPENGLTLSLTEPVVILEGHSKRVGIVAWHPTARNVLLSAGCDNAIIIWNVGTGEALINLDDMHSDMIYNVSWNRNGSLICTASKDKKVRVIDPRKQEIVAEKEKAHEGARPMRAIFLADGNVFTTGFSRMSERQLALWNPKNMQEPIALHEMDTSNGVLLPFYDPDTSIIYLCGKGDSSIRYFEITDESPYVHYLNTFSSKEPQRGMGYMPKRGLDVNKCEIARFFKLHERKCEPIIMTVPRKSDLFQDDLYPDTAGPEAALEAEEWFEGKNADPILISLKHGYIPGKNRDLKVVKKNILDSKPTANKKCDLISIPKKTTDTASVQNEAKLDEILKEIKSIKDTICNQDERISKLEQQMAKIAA
UniProt Q9Y570, sequence (Q9Y570 whole entry): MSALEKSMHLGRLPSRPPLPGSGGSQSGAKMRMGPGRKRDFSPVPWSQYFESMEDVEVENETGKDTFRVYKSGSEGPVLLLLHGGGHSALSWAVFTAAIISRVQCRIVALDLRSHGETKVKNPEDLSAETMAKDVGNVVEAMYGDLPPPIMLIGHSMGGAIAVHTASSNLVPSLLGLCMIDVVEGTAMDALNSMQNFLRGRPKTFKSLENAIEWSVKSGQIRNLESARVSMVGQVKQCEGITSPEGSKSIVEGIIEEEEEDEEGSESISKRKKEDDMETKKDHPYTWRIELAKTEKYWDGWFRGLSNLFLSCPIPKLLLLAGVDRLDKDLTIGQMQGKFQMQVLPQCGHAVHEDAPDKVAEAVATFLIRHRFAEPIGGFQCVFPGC
UniProt Q9UIQ6, sequence (Q9UIQ6 whole entry): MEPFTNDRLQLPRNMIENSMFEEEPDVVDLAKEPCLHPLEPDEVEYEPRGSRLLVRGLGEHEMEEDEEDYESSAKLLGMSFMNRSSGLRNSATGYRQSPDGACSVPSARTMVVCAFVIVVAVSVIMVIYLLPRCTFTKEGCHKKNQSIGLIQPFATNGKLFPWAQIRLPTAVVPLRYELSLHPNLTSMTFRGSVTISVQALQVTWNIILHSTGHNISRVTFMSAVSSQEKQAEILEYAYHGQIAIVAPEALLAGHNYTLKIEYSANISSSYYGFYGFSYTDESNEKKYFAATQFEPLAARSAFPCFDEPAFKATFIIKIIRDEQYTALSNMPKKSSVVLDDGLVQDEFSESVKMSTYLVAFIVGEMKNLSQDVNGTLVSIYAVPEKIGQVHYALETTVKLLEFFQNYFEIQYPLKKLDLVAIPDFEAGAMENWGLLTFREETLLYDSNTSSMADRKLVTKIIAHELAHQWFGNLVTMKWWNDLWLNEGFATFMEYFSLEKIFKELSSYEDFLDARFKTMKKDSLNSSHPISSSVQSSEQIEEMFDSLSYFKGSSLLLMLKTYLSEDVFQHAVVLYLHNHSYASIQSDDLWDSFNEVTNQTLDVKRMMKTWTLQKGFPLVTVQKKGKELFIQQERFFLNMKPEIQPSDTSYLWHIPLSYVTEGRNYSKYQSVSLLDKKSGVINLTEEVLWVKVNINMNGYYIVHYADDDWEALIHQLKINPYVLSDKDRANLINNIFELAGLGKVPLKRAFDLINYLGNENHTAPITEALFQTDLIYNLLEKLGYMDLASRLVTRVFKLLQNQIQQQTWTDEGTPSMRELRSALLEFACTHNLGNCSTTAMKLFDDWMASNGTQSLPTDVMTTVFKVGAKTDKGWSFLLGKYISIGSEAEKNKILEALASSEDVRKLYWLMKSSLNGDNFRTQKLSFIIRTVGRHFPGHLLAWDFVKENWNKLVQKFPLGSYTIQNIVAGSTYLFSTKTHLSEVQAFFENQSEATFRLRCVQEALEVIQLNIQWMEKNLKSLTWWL
UniProt Q9UKK3, sequence (Q9UKK3 whole entry): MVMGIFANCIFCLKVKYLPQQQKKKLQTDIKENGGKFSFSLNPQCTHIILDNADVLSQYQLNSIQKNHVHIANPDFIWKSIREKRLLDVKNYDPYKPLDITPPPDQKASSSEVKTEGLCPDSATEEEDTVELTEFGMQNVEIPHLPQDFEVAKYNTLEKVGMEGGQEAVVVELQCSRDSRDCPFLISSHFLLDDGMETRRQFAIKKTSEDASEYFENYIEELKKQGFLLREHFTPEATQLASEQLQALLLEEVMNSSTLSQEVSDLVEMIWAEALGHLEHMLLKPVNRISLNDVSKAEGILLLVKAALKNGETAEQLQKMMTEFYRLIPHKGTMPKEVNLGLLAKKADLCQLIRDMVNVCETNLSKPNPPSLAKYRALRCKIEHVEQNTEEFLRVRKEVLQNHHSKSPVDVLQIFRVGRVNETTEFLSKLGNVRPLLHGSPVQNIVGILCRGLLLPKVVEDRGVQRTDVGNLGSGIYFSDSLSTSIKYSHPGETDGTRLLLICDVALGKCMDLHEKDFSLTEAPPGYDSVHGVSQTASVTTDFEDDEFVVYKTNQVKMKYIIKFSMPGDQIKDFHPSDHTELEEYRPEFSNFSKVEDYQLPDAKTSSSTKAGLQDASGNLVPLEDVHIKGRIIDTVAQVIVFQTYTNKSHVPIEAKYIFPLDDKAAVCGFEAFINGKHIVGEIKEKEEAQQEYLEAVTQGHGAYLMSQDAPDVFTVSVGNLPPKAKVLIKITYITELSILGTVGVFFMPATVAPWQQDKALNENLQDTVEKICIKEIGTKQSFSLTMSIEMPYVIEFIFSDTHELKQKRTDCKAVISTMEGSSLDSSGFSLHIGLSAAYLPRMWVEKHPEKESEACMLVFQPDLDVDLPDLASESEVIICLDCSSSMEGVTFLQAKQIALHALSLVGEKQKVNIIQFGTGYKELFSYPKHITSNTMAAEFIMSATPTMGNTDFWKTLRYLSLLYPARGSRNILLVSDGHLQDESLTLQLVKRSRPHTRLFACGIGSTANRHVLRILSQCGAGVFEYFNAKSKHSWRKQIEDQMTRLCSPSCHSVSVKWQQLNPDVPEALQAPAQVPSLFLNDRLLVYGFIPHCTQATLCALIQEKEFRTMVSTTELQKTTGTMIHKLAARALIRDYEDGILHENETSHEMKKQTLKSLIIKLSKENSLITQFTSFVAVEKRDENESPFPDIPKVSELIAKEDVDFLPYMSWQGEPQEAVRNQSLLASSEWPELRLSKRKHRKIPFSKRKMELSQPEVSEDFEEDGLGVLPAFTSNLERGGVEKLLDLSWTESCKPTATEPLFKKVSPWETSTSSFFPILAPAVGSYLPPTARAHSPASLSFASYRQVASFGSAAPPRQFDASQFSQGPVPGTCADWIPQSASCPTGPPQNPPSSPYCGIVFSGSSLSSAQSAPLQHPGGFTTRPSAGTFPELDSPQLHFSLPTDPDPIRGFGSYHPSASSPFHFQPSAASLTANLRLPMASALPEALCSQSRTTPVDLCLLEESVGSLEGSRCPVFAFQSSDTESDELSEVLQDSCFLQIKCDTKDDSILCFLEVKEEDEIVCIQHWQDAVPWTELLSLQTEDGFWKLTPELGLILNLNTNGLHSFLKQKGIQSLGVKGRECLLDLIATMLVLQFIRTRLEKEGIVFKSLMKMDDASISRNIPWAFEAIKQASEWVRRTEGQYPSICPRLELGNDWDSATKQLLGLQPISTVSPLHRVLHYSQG
UniProt Q9UP95, sequence (Q9UP95 whole entry): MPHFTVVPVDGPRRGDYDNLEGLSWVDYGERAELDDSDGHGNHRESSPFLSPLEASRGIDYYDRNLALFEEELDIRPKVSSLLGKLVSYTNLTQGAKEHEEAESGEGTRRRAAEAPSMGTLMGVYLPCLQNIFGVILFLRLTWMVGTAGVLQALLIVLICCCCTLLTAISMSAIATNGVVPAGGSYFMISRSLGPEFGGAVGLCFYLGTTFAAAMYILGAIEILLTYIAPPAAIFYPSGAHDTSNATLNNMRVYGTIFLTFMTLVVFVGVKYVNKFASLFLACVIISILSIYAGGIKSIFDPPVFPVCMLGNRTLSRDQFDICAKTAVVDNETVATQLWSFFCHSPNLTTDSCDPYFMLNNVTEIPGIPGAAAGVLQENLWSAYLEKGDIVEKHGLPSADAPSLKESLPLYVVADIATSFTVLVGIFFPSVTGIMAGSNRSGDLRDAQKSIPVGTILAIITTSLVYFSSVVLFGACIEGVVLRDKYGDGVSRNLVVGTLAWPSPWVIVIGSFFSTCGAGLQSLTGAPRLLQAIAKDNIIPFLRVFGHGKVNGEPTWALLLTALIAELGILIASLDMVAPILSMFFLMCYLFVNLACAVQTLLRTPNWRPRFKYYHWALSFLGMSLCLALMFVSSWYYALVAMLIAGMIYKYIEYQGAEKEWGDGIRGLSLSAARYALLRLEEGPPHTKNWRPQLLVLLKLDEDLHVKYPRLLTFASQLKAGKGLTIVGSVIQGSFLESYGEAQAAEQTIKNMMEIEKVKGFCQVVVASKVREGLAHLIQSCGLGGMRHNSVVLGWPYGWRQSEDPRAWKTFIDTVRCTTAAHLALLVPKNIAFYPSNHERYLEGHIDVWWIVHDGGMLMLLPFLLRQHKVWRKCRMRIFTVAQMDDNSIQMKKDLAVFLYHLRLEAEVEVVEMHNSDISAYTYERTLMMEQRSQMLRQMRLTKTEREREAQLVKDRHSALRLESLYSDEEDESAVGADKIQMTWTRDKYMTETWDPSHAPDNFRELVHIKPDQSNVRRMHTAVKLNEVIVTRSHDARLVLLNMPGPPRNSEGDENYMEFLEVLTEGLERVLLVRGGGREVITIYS
UniProt Q9Y639, sequence (Q9Y639 whole entry): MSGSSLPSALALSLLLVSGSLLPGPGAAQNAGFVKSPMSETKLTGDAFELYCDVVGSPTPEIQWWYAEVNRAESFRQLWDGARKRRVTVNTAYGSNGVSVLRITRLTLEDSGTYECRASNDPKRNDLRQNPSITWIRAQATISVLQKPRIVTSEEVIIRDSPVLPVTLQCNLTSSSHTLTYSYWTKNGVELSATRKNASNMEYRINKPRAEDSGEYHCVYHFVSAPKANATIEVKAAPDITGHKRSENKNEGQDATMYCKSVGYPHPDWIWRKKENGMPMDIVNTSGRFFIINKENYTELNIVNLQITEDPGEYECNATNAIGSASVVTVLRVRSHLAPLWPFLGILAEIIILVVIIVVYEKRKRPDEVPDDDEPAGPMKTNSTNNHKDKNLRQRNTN

As for UniProt Q9Y224, the NP40-soluble protein abundance runs as follows: (concentration: 1mM) 0.958 ± 0.053; (concentration: 2mM) 0.872 ± 0.031; (concentration: 4mM) 0.903 ± 0.092; (concentration: 6mM) 0.918 ± 0.12; (concentration: 8mM) 0.995 ± 0.011; (concentration: 10mM) 0.782 ± 0.18.

As for LNPEP (UniProt Q9UIQ6), the NP40-soluble protein abundance by setting is: (concentration: 1mM) 0.914 ± 0.015; (concentration: 2mM) 0.937 ± 0.021; (concentration: 4mM) 0.909 ± 0.022; (concentration: 6mM) 0.918 ± 0.035; (concentration: 8mM) 0.882 ± 0.045; (concentration: 10mM) 0.872 ± 0.038.

Turning to UniProt Q9ULE6, the NP40-soluble protein abundance is, setting by setting: (concentration: 1mM) 1.08 ± 0.084; (concentration: 2mM) 1.03 ± 0.12; (concentration: 4mM) 1.06 ± 0.092; (concentration: 6mM) 0.991 ± 0.1; (concentration: 8mM) 1.05 ± 0.045; (concentration: 10mM) 1.02 ± 0.048.

UniProt Q9ULV4|Q9ULV4-2|Q9ULV4-3: the NP40-soluble protein abundance was 1.08 ± 0.086 (concentration: 1mM); 1.16 ± 0.1 (concentration: 2mM); 1.24 ± 0.11 (concentration: 4mM); 1.4 ± 0.12 (concentration: 6mM); 1.43 ± 0.13 (concentration: 8mM); 1.52 ± 0.16 (concentration: 10mM).

As to UniProt Q9UHB6|F8VQE1|Q9UHB6-2, the NP40-soluble protein abundance reads like this: (concentration: 1mM) 1.05 ± 0.14; (concentration: 2mM) 1.16 ± 0.14; (concentration: 4mM) 1.35 ± 0.16; (concentration: 6mM) 1.56 ± 0.21; (concentration: 8mM) 1.62 ± 0.12; (concentration: 10mM) 1.86 ± 0.18.

For the target PPME1 (UniProt Q9Y570), the NP40-soluble protein abundance worked out at 0.951 ± 0.039 (concentration: 1mM); 0.972 ± 0.056 (concentration: 2mM); 0.956 ± 0.037 (concentration: 4mM); 0.933 ± 0.085 (concentration: 6mM); 0.941 ± 0.023 (concentration: 8mM); 0.953 ± 0.058 (concentration: 10mM).

NOP58 (UniProt Q9Y2X3): the NP40-soluble protein abundance runs as follows: (concentration: 1mM) 1.08 ± 0.062; (concentration: 2mM) 1.1 ± 0.054; (concentration: 4mM) 1.2 ± 0.054; (concentration: 6mM) 1.35 ± 0.079; (concentration: 8mM) 1.51 ± 0.042; (concentration: 10mM) 1.71 ± 0.13.

With “UniProt Q9Y639|Q9Y639-1|Q9Y639-3|Q9Y639-5”, the NP40-soluble protein abundance is 0.919 ± 0.11 (concentration: 1mM); 0.888 ± 0.06 (concentration: 2mM); 0.938 ± 0.1 (concentration: 4mM); 0.926 ± 0.084 (concentration: 6mM); 0.896 ± 0.061 (concentration: 8mM); 0.851 ± 0.11 (concentration: 10mM).

For PARP4 (UniProt Q9UKK3), the NP40-soluble protein abundance runs as follows: (concentration: 1mM) 1.14 ± 0.017; (concentration: 2mM) 1.15 ± 0.12; (concentration: 4mM) 1.12 ± 0.083; (concentration: 6mM) 1.15 ± 0.14; (concentration: 8mM) 1.14 ± 0.042; (concentration: 10mM) 1.19 ± 0.085.

In the case of PPIL1 (UniProt Q9Y3C6), the NP40-soluble protein abundance by setting is: (concentration: 1mM) 0.919 ± 0.019; (concentration: 2mM) 0.9512 ± 0.0074; (concentration: 4mM) 0.913 ± 0.034; (concentration: 6mM) 0.963 ± 0.031; (concentration: 8mM) 0.964 ± 0.016; (concentration: 10mM) 0.902 ± 0.065.

On to UniProt Q9Y5P4|Q9Y5P4-2|Q9Y5P4-3, for which the NP40-soluble protein abundance is, setting by setting: (concentration: 1mM) 0.9555 ± 0.0053; (concentration: 2mM) 0.974 ± 0.025; (concentration: 4mM) 0.948 ± 0.011; (concentration: 6mM) 0.949 ± 0.024; (concentration: 8mM) 0.93 ± 0.011; (concentration: 10mM) 0.954 ± 0.026.

For UniProt Q9Y5T5-2, the NP40-soluble protein abundance came to 1.08 ± 0.067 (concentration: 1mM); 1.11 ± 0.032 (concentration: 2mM); 1.19 ± 0.014 (concentration: 4mM); 1.33 ± 0.045 (concentration: 6mM); 1.351 ± 0.012 (concentration: 8mM); 1.41 ± 0.028 (concentration: 10mM).

On to NOB1 (UniProt Q9ULX3), for which the NP40-soluble protein abundance is, setting by setting: (concentration: 1mM) 1.07 ± 0.023; (concentration: 2mM) 1.06 ± 0.086; (concentration: 4mM) 1.03 ± 0.077; (concentration: 6mM) 1.07 ± 0.13; (concentration: 8mM) 1.08 ± 0.054; (concentration: 10mM) 1.05 ± 0.065.

As to UniProt Q9Y6X3, the NP40-soluble protein abundance is, setting by setting: (concentration: 1mM) 0.977 ± 0.053; (concentration: 2mM) 1.06 ± 0.086; (concentration: 4mM) 1.15 ± 0.25; (concentration: 6mM) 1.09 ± 0.26; (concentration: 8mM) 0.98 ± 0.057; (concentration: 10mM) 1.11 ± 0.22.

As to UniProt Q9Y303|Q9Y303-2|Q9Y303-3, the NP40-soluble protein abundance reads like this: (concentration: 1mM) 0.995 ± 0.056; (concentration: 2mM) 1.03 ± 0.069; (concentration: 4mM) 1.03 ± 0.083; (concentration: 6mM) 0.973 ± 0.12; (concentration: 8mM) 1.02 ± 0.086; (concentration: 10mM) 0.995 ± 0.063.

For UniProt Q9UP95|Q9UP95-5|Q9UP95-6, the NP40-soluble protein abundance runs as follows: (concentration: 1mM) 0.956 ± 0.1; (concentration: 2mM) 0.979 ± 0.12; (concentration: 4mM) 0.964 ± 0.11; (concentration: 6mM) 1.03 ± 0.058; (concentration: 8mM) 0.909 ± 0.099; (concentration: 10mM) 0.989 ± 0.035.
